This is one part of the list. The true hit rate is not given.
Target: furin, P09958
Assay: furin cleavage Z-score vs untreated control; higher = more cleavage, active = 3.5 or more, inactive = 1 or less, 8 variable residues between constant flanks
Method: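 Multiplexed peptide-cDNA fusion cleavage assay. 8-mer variable peptides flanked by constant Cys-Ala (N-term) and Ala-Gly-Asn-Ala-Ser-Ala-Ser-Ala (C-term) and conjugated to a cDNA oligonucleotide were bead-immobilised via the N-terminus. They were treated with purified furin at a 1:10 enzyme:substrate ratio in 50 mM HEPES pH 7.5, 1 mM CaCl2, 100 mM NaCl for 7.5, 15 or 30 min. Released cDNA was counted by next-generation sequencing, and log counts versus no-furin controls were lowess-adjusted and converted to robust Z-scores.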

furin, P09958, sequence (P09958 whole entry): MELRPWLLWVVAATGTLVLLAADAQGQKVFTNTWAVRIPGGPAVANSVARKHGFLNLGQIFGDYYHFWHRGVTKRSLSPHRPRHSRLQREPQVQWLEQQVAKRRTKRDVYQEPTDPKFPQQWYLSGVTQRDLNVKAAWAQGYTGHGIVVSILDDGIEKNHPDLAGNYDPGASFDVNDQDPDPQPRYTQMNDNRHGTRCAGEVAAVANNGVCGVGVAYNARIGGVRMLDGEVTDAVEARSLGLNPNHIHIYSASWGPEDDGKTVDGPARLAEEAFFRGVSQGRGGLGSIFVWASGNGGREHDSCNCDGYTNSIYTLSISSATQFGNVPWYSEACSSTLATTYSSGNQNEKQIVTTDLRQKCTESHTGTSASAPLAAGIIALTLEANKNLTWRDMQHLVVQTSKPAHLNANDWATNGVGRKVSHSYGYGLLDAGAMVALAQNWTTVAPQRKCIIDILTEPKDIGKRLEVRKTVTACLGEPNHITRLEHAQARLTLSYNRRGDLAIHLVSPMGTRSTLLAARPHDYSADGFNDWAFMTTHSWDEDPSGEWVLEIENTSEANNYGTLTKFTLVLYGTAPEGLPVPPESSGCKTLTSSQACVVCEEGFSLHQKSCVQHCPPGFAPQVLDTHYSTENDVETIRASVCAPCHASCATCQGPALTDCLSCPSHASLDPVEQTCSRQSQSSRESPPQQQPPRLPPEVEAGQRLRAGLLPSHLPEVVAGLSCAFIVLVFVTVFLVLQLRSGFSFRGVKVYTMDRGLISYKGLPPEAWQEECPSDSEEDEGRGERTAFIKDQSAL

| Sequence | furin cleavage Z-score (7.5 min) | furin cleavage Z-score (15 min) | furin cleavage Z-score (30 min) |
| --- | --- | --- | --- |
| CAVVPCHRPSAGNASASA [HC2310] | 0.864 (inactive) | 0.937 (inactive) | 1.82 |
| CADSLNTGWLAGNASASA [HC376] | -0.896 (inactive) | 0.0514 (inactive) | -1.36 (inactive) |
| CAAGLFYHHKAGNASASA [HC380] | -0.0785 (inactive) | -0.406 (inactive) | 0.464 (inactive) |
| CATTPCSESWAGNASASA [HC1892] | -1.68 (inactive) | -0.885 (inactive) | 0.194 (inactive) |
| CAKKKCDELAAGNASASA [HC859] | 0.206 (inactive) | -0.587 (inactive) | -1.61 (inactive) |
| CADAELIEANAGNASASA [HC1272] | 1.56 | 1.04 | 0.698 (inactive) |
| CAGLGRRRRVAGNASASA [FS-1127] | 6.73 (active) | 8.39 (active) | 7.41 (active) |
| CAPVRRRGDSAGNASASA [HC731] | -0.373 (inactive) | 0.103 (inactive) | -0.876 (inactive) |
| CAYLRRRRRVAGNASASA [FS-391] | 9.87 (active) | 10.2 (active) | 8.18 (active) |
| CAGLDRLRRVAGNASASA [FS-1126] | 0.977 (inactive) | 1.09 | 1.81 |
| CADVSRARRVAGNASASA [FS-1519] | 0.954 (inactive) | 1.02 | 1.74 |
| CAPVRRWRRVAGNASASA [FS-1247] | 9.64 (active) | 9.32 (active) | 6.63 (active) |
| CAYINRKKKVAGNASASA [FS-633] | -0.8 (inactive) | -0.697 (inactive) | -0.973 (inactive) |
| CATTPCSHSWAGNASASA [HC1895] | -0.676 (inactive) | 1.01 | -1.05 (inactive) |
| CASIYPGHITAGNASASA [HC314] | -1.99 (inactive) | -1.12 (inactive) | 0.0447 (inactive) |
| CALTSMLTDPAGNASASA [HC1246] | -0.19 (inactive) | -0.57 (inactive) | -0.448 (inactive) |
| CAHTPCSGSWAGNASASA [HC1835] | -0.934 (inactive) | -0.656 (inactive) | -1.49 (inactive) |
| CAAQAPPPSWAGNASASA [HC959] | -0.328 (inactive) | 0.141 (inactive) | -1.2 (inactive) |
| CAANHVVKRDAGNASASA [FS-642] | 8.87 (active) | 11.8 (active) | 8.5 (active) |
| CAGQSWVKRDAGNASASA [FS-331] | 1.45 | 0.512 (inactive) | 1.11 |
| CAINKRVKRDAGNASASA [FS-253] | 7.21 (active) | 5.79 (active) | 4.98 (active) |
| CATHINSVWKAGNASASA [HC1429] | -0.832 (inactive) | -2.14 (inactive) | -0.179 (inactive) |

| Sequence | furin cleavage Z-score (7.5 min) | furin cleavage Z-score (15 min) | furin cleavage Z-score (30 min) |
| --- | --- | --- | --- |
| CAEVPTSTWVAGNASASA [HC2199] | 0.334 (inactive) | -2.59 (inactive) | -0.0938 (inactive) |
| CATQPCSGSWAGNASASA [HC1862] | 0.195 (inactive) | -1.61 (inactive) | 0.946 (inactive) |
| CAEVPCHLPSAGNASASA [HC2365] | 0.888 (inactive) | 0.887 (inactive) | 2.28 |
| CAPQSRGRREAGNASASA [FS-476] | 13.1 (active) | 13.2 (active) | 8.24 (active) |
| CAPVLRGQAGAGNASASA [FS-3180] | -0.625 (inactive) | 0.202 (inactive) | -0.205 (inactive) |
| CAGCVPCVREAGNASASA [HC273] | 0.467 (inactive) | 0.158 (inactive) | 1.81 |
| CAGQKRSRSRAGNASASA [FS-2862] | 0.426 (inactive) | -2.34 (inactive) | 0.754 (inactive) |
| CAGSKRSRREAGNASASA [FS-1207] | 11.5 (active) | 11.8 (active) | 7.54 (active) |
| CAGSNRKVREAGNASASA [FS-435] | 10.8 (active) | 11.2 (active) | 7.92 (active) |
| CAGSMRANRIAGNASASA [FS-1128] | -0.706 (inactive) | 0.0659 (inactive) | 0.059 (inactive) |
| CAPESRKRREAGNASASA [FS-368] | 13.9 (active) | 14.4 (active) | 11.3 (active) |
| CAGSGPDQRPAGNASASA [HC399] | -0.948 (inactive) | 0.971 (inactive) | -0.827 (inactive) |
| CAPVVFSQMEAGNASASA [HC647] | 1.38 | 1.32 | 0.561 (inactive) |
| CAYPKRSAGEAGNASASA [FS-2117] | -0.54 (inactive) | -0.564 (inactive) | 0.202 (inactive) |
| CAGFLRKRREAGNASASA [FS-426] | 11.1 (active) | 11.2 (active) | 8.58 (active) |
| CATKNRQRRGAGNASASA [FS-1094] | 6.87 (active) | 7.34 (active) | 5.71 (active) |
| CAWQRRQRRGAGNASASA [FS-896] | 6 (active) | 6.49 (active) | 5.96 (active) |
| CADGNRQVRGAGNASASA [FS-981] | 0.00638 (inactive) | -1.04 (inactive) | 0.17 (inactive) |
| CAKWLRFIRGAGNASASA [FS-1022] | 2.09 | 0.354 (inactive) | 3.09 |
| CALNNRQIRGAGNASASA [FS-1136] | 3.62 (active) | 5.07 (active) | 5.04 (active) |
| CANCLRQRRGAGNASASA [FS-465] | -0.759 (inactive) | -0.337 (inactive) | -0.511 (inactive) |
| CAPPRRQRRGAGNASASA [FS-1050] | 0.924 (inactive) | 0.828 (inactive) | 1.23 |

From the supplement of paper PMC3545927
